Screening data: PubChem, Johns Hopkins Ion Channel Center
KCNQ2 pot: KCNQ2 (rat) channel potentiation; O88943; CHO-K1 KCNQ2, FluxOR thallium flux fluorescence; hits give high values; B-score at 10 µM; 0.54% of 310,000 active;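 active means fluorescence ratio B-score at least 3 SD of library B-scores, with initial fluorescence B-score within 3 of them, cut at about 5.3 in these data; same plate scores as AID 2156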;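 further: B-score of peak minus minimum over baseline fluorescence ratio after K+ and Tl+ stimulus; positive B-score means potentiation of KCNQ2 with more thallium influx and brighter signal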
Target sequence (O88943 whole entry, looked up): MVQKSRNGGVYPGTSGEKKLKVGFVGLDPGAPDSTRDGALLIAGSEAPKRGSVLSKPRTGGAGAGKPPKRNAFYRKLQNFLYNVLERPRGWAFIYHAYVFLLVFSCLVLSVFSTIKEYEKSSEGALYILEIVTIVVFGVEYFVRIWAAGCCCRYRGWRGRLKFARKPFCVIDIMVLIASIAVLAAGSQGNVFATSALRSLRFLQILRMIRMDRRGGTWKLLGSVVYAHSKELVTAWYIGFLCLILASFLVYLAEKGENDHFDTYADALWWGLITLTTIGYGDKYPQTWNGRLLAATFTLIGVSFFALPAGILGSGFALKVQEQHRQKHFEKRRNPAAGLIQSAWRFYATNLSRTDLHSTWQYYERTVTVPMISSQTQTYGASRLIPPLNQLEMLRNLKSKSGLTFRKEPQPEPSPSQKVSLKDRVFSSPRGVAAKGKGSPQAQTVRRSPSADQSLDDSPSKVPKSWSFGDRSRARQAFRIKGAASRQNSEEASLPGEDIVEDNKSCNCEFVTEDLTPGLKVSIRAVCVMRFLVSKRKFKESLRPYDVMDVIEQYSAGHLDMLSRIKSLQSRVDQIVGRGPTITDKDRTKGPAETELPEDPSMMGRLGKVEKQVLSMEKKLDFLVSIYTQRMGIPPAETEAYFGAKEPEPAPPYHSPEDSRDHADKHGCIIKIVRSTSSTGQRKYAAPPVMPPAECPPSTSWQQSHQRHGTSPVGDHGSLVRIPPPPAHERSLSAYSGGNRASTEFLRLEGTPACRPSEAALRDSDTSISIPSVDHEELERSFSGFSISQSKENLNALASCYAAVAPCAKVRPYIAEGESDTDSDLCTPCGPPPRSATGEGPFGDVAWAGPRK
KCNQ2 inh: inhibitors of rat KCNQ2 potassium channel; O88943; 1.1% of 310,000 active; CHO-K1 KCNQ2, FluxOR thallium flux, 20 min; hits give low values; B-score at 10 µM; AID 2156;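 active means fluorescence ratio B-score at most minus 3 library SDs, with starting brightness B-score within 2 library SDs, cut at about -5.5 in these data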
The depositor's hits bear a star; i = inactive; · = not tested or not shown. Hits are enriched below; roughly 1.6% of the tested compounds scored in any of these assays.

SMILES	KCNQ2 pot	KCNQ2 inh
O=C(CSc1nc2cc(Cl)ccc2s1)N1CCCc2ccccc21	-5.92	-5.92*
Cc1cc(C(=O)N2CCN(c3ccc([N+](=O)[O-])cc3)CC2)n[nH]1	·	i
CC1(C)Cc2ccccc2C(CSc2ccccc2C(=O)O)=N1	-6.05	-6.05*
Cn1nc([N+](=O)[O-])c(C(C#N)c2ccccn2)c(Cl)c1=O (stereo not given)	-5.79	-5.79*
COc1ccccc1OCC(=O)NCCSCc1ccc(Cl)cc1	-5.63	-5.63*
O=C(CSc1ccc(F)cc1)Nc1ccc(N2CCOCC2)cc1	0.06	i
COc1ccc(C2CC(c3ccc(C)cc3)=NN2C(=O)CCC(=O)O)cc1OC (stereo not given)	·	i
Cn1c(SCc2ccccn2)nnc1-c1ccccc1	·	i
Cc1[nH]c2ccc(C(=O)N3CCCC3)cc2c1C	0.04	i
COc1ccc(NC(=O)c2cc3c(Cl)nc4ccccc4c3s2)c(OC)c1	0.8	i
OC(COC(c1ccc(Cl)cc1)c1ccc(Cl)cc1)CN1CCc2ccccc2C1 (stereo not given)	·	i
COc1ccc(NC(=O)c2cc(OC)c(OC)c(OC)c2Br)cc1OC	2.68	i
CCOP(=O)(OCC)c1nc(-c2cccc([N+](=O)[O-])c2)oc1N1CCCCC1	·	i
N#Cc1ccc(CSc2nnc(-c3ccncc3)n2CCc2ccccc2)cc1	·	i
Cc1cccc(NC(=O)C2CCN(S(=O)(=O)c3ccc4c(c3)NC(=O)CO4)CC2)c1	·	i
O=C1CSC(c2ccccc2)N1Cc1ccccc1 (stereo not given)	1.57	i
O=C(Cn1ncc2c3ccccc3n(Cc3ccccc3)c2c1=O)N1CCN(c2ncccn2)CC1	4.72	i
CCCOc1ccc(Oc2ccc(S(=O)(=O)N3CCN(C)CC3)cn2)cc1	·	i
CC(OC(=O)COc1cccc2c1OC(C)(C)C2)C(=O)Nc1ccc(S(N)(=O)=O)cc1 (stereo not given)	0.53	i
COC(=O)c1sccc1NC(=O)C1CC2CCC1C2 (stereo not given)	1.05	i
N#Cc1nc(COc2ccc(Cl)cc2Cl)oc1N1CCN(c2ccccc2)CC1	-7.71	-7.71*
COc1ccccc1C1CC(c2cccs2)=Nc2ccccc2S1 (stereo not given)	·	i
CCC(C(=O)OCC(=O)N1C(C)CCCC1C)c1ccccc1 (stereo not given)	·	i
CCCCC(CC)CNC(=O)c1ccc2c(c1)OCO2 (stereo not given)	-7.03	-7.03*
Cc1cccc(C)c1OCc1cc(C(=O)N2CCCCCCC2)no1	-6.55	-6.55*
SMILES	KCNQ2 pot	KCNQ2 inh
CS(=O)(=O)c1ccc(C(=O)Nc2ccc(N3CCCCC3)cc2)c(Cl)c1	0.36	i
Nc1nc(Nc2ccccc2F)nc(N2CCOCC2)c1[N+](=O)[O-]	·	i
Cc1cccc(-c2nc(CN3CCN(Cc4cccc(F)c4)CC3)c(C)o2)c1	·	i
Cc1ccc(N2CCN(C(=O)c3cc(COc4c(C)cccc4C)on3)CC2)c(C)c1	·	i
Cc1ccc(N(C(=O)c2ccccc2Cl)C2=NC(C)CS2)c(C)c1 (stereo not given)	-6.05	-6.05*
COc1cc(OC)c(NC(=O)c2csc(C)c2)cc1Cl	·	i
CN(CCCN1CCOCC1)C(=O)c1cc(COc2cccc(C(F)(F)F)c2)on1	·	i
C=CCNC(=O)/C(C#N)=C/c1c(N2CCN(c3ccc(OC)cc3)CC2)nc2c(C)cccn2c1=O	·	i
O=C(c1ccc(Cl)cc1)N1N=CCC1(O)c1ccc(Cl)cc1 (stereo not given)	0.24	i
O=C1CC(SC(=Nc2ccccc2)Nc2ccccc2)C(=O)N1c1cccc2ccccc12 (stereo not given)	1.59	i
O=C(NC(=C(Cl)Cl)S(=O)(=O)c1ccc(Cl)cc1)c1ccccc1	·	i
CC(C)c1ccc(/C=C(\NC(=O)c2ccccc2)C(=O)NCCN2CCOCC2)cc1	·	i
CC1CCCCN1C(=O)CSc1nc2cc3c(cc2c(=O)n1Cc1ccc2c(c1)OCO2)OCO3 (stereo not given)	·	i
COc1ccccc1CNC(=O)CCC(=O)N1CC(C)Sc2ccccc21 (stereo not given)	-6.26	-6.26*
O=C(CCN1C(=O)C2CC=CCC2C1=O)Nc1cccc(Cl)c1 (stereo not given)	·	i
Oc1ccccc1Nc1nc(NCc2ccccc2)c2ccccc2n1	·	i
Cc1ccccc1OCC(=O)Nc1ccccc1N1CCC(C)CC1	-6.2	-6.2*
CC(Sc1ccc(Cl)cc1)C(=O)Nc1ccc2c(c1)OCO2 (stereo not given)	0.31	i
CC(=O)c1cccc(NC(=O)Cn2nc(-c3ccc(Cl)cc3)ccc2=O)c1	·	i
Cc1nc2ccccc2c(=O)n1NC(=O)c1ccc(Cl)cc1	1.75	i
CCOC(=O)COc1c(OC)cc(Cl)cc1C1Nc2ccccc2C(=O)N1c1ccccc1 (stereo not given)	-5.62	-5.62*
COC(=O)c1cccnc1NC(=S)NC1CCCCC1	7.69*	i
C/C(=N\NC(=O)COc1ccccc1-c1ccccc1)c1cccnc1	-6.4	-6.4*
O=C(NCc1ccccc1)C(c1ccccc1)N(Cc1ccc2c(c1)OCO2)C(=O)Cc1cccs1 (stereo not given)	-7.01	-7.01*
O=C(Nc1ccccc1NC(=O)c1csnn1)c1csnn1	·	i
SMILES	KCNQ2 pot	KCNQ2 inh
O=[N+]([O-])c1ccc(N2CCC(=NOCc3ccc(Cl)cc3)CC2)cc1	-5.69	-5.69*
CCN1CCN(c2nc(C)c3c(n2)CC(C)CC3=O)CC1 (stereo not given)	0.57	i
CCC1=Nc2cc(C(=O)N3CCCCC3)ccc2Sc2ccc(C)cc21	-5.87	-5.87*
O=S(=O)(NC(=S)c1ccccc1)c1ccc(F)cc1	1.27	i
CN(C(=O)COC(=O)CCc1c[nH]c2ccccc12)C(c1ccccc1)c1ccccc1	-5.93	-5.93*
Cc1c(Cl)cccc1NC(=O)C1Cc2ccccc2CN1C(=O)c1ccccc1 (stereo not given)	-7.88	-7.88*
COC(=O)c1cc(=O)n(Cc2ccco2)c(=Nc2ccc(F)cc2)s1	-5.95	-5.95*
COc1cc(CNCc2c[nH]c3ccccc23)cc(OC)c1	0.51	i
CN(C)C(=O)c1cc(Cl)ccc1Sc1cc(Cl)ccc1Cl	·	i
C=CCNCc1cccn1-c1sc2c(c1C#N)CCCC2	0.43	i
CC(=O)N1c2ccc(S(=O)(=O)NCCC(=O)NCCc3cccc(C)c3)cc2CC1C (stereo not given)	1.45	i
CCCCc1ccc(NS(=O)(=O)c2cccs2)cc1	-5.9	-5.9*
CCN(CC(=O)Nc1ccccc1C(F)(F)F)C(=O)c1oc2c(Cl)cccc2c1C	-6.81	-6.81*
COc1ccc(CNC(=O)CN=C2NC(=O)C(c3ccccc3)(c3ccccc3)N2)cc1	-6.09	-6.09*
CC1Cc2ccccc2N1CC(=O)NCc1ccccc1Cl (stereo not given)	·	i
Cc1ccsc1/C=N/NC(=O)Cc1ccc(Cl)cc1	·	i
C=CCn1c(SCC(=O)NCCO)nc2sc(C)c(C)c2c1=O	·	i
COc1ccc(C(=O)Nc2sc(C)c(-c3ccccc3)c2C#N)cc1OC	-6.36	-6.36*
